The list is not random: actives were taken first. Their share in the collection is about 1.6%.
CCHF vOTU inh: CCHFV vOTU protease inhibition; inhibition, % at 11.5 µM; 370,000 tested, 0.55% active; Pep-AMC fluorescence; AID 651958; in the data active = inhibition above about 30%; also: 0% = vehicle wells with enzyme and 100% = no enzyme wells
Sa ugtP lethal: kills S. aureus RN4220 lacking UgtP | S. aureus RN4220 ugtP deletion, OD600 growth, 16 h | growth inhibition, % (concentration not given with the values) | 330,000 tested, 0.54% active; in the data active = growth inhibition above about 68%;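 also: plate controls were untreated wells for no effect and antibiotic for full effect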
RN4220 kill: kills Staphylococcus aureus RN4220; S. aureus RN4220 growth, OD600, 16 h; 330,000 tested, 0.33% active; AID 1259311; inhibition, % (concentration not given with the values); in the data active = inhibition above about 85%;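 also: plate controls were untreated cells for no effect and reference antibiotic for full effect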
PfHsp40 yeast: compounds rescuing yeast from Plasmodium falciparum HSP40 toxicity; AID 504582; growth rescue, % at 12.5 µM; 340,000 tested, 0.68% active; S. cerevisiae expressing PfHsp40, growth rescue, ATP luminescence; in the data active = growth rescue above about 28%, passing the limit was not always enough; inconclusive = no clear call, values can overlap the other calls;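 also: yeast W303a lacking pdr1 and pdr3 grown in galactose medium; growth measured after three days at 30 °C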
BJeLR lethal: BJeLR cell viability loss. BJeLR (HRASV12) viability, CellTiter-Glo ATP luminescence, 48 h. inhibition, % (concentration not given with the values). 300,000 tested, 0.17% active. AID 1554; in the data active = inhibition above about 50%; inconclusive = no clear call, values can overlap the other calls
Active calls of the source: *; ? = inconclusive; nt = not tested or not shown.

SMILES	CCHF vOTU inh	Sa ugtP lethal	RN4220 kill	PfHsp40 yeast	BJeLR lethal
O=C(NC1CCCCC1)c1sc(=S)n2c1[nH]c(=O)c1ccccc12	-2.7	99.8*	99.9*	0.3	0.0
CC(C)(C)c1ccc(-c2cc(-c3ccccc3O)[nH]n2)cc1	5.8	61.6	-6.8	33.7*	-11.7
O=C(Nc1ccc(Cl)c(Cl)c1)C1CC(=O)N(c2ccc(Br)cc2)C1 (stereo not drawn)	-16.9	7.3	32.3	31.2*	4.8
O=C(CSc1nc2ccccc2[nH]1)Nc1nc(-c2cccc(Br)c2)cs1	13.7	99.3*	99.2*	-0.6	-3.3
C=CCn1c2ccccc2c2nnc(SCCN3CCCCC3)nc21	-4.0	10.8	-1.6	1.3	-5.8
Cc1cc(CN2CCOCC2)c(O)c(C2(C)CCCCC2)c1	1.8	98.8*	7.0	2.2	2.9
C=CCn1c(=O)c(C(=O)NCCNCC)c(O)c2ccccc21	-8.7	6.3	2.3	0.1	-2.7
Cc1ccc(C(=O)Nc2nc(-c3ccccn3)cs2)s1	29.1	1.7	19.1	58.9*	nt
CC1OC(OC2C(COC3OC(CO)C(O)C(O)C3O)OC(OC3CC[C@]4(C)C(CC[C@@]5(C)C4C=C[C@]46OC[C@@]7(CCC(C)(C)CC74)C(O)C[C@@]56C)C3(C)C)C(O)C2O)C(O)C(O)C1O (stereo partly drawn)	nt	4.9	4.6	nt	nt
O=[N+]([O-])CC(=Nc1ccc(Cl)cc1)N/N=C\c1oc(O)c2ccccc12	33.1*	nt	nt	-2.7	-3.9
O=C(NN=Cc1ccccc1F)NC1CCCCC1	nt	6.9	2.1	nt	nt
COC(=O)c1cccc(NC(=S)Nc2ccccc2Cl)c1	-0.4	0.2	2.8	-1.4	0.5
O=S(=O)(Nc1ccn(-c2ccccc2)n1)c1ccc(Br)cc1	4.7	-9.7	13.7	60.1*	1.7
CCN(C(=O)c1cnc2scc(C)n2c1=O)c1ccccc1C	-3.5	1.8	-2.9	40.0*	-5.1
CC(=O)Nc1ccc2c(c1)Cc1cc(N3C(=O)C=CC3=O)ccc1-2	-3.8	2.1	1.1	668.4*	nt
COc1ccccc1/C=C1\SC(=S)N(NS(=O)(=O)c2ccccc2)C1=O	1.4	69.7	87.5*	0.2	0.6
COC(=O)C1=C(c2ccc(-c3ccccc3)c(F)c2)CC2CCC1N2C(=O)NCCOc1ccc(OC)cc1 (stereo not drawn)	nt	15.9	-1.4	nt	nt
O=C(c1cccc(C(F)(F)F)c1)C1CCCN(Cc2ncc[nH]2)C1 (stereo not drawn)	-10.1	-3.1	5.5	14.2	-5.8
Cc1ccc(OCC(O)CN2C(=O)NC(C)(C)C2=O)cc1C (stereo not drawn)	-2.9	-4.5	10.1	0.6	7.1
CCn1nnc(-c2ccccc2NC(=O)c2cccc(-n3cnnn3)c2)n1	-12.0	0.7	2.5	1.6	2.1
O=C(CCl)c1ccc2c(c1)CCN2C(=O)C1CC1	nt	nt	nt	nt	-2.8
CCCCNC(=O)c1sc(=S)n2c1[nH]c(=O)c1ccccc12	8.8	82.0*	73.7	6.4	-6.9
CC1C(=O)OC(c2ccc(Cl)cc2)C(C)(C)C1=O (stereo not drawn)	-9.4	3.1	1.7	-0.4	-2.4
CCn1cc(C(=O)O)c(=O)c2cnc(N3CCN(C(=S)NC(=O)c4ccc(OC)cc4)CC3)nc21	2.7	85.6*	46.4	-2.2	3.3
CCCCN(CCCC)c1ncnc2nc[nH]c12	5.0	-0.3	2.7	137.8*	9.3
SMILES	CCHF vOTU inh	Sa ugtP lethal	RN4220 kill	PfHsp40 yeast	BJeLR lethal
CCCC(=O)OCCNc1cc(SCc2ccco2)c2nonc2c1[N+](=O)[O-]	9.9	-15.7	11.3	-0.9	1.1
COC(=O)C1(O)CC(C(C)C)=NN1C(=O)c1ccccc1 (stereo not drawn)	-12.7	5.2	2.9	45.0*	2.9
CCCCn1c(=O)c(C(=O)NCc2ccccc2)c(O)c2ccccc21	-6.2	66.3	1.3	5.7	-7.9
O=C(N/N=C/c1ccc([N+](=O)[O-])o1)c1ccccc1-n1cccc1	19.6	nt	nt	-1.3	1.9
O=C(CSc1ccc(-c2ccccn2)nn1)NCc1ccc(Cl)cc1	-7.0	4.1	3.0	331.0*	-6.3
Cc1ccc(N2C(=O)c3ccccc3C2O)nc1 (stereo not drawn)	nt	nt	nt	nt	69.9*
COc1ccccc1OCC(=O)NN=C1C=C(C)CC1	nt	3.0	1.8	nt	nt
CCN(CC)S(=O)(=O)c1ccc(C(=O)Nc2cc3oc4ccccc4c3cc2OC)cc1	1.0	-4.8	5.6	-1.9	-6.0
COc1ccc(-c2nnc(NC(=O)c3ccc(S(=O)(=O)N4CCCc5ccccc54)cc3)o2)cc1	nt	99.9*	97.8*	-2.2	-6.3
COC(=O)C(C=NOCc1ccc([N+](=O)[O-])cc1)NC(=O)c1ccccc1 (stereo not drawn)	nt	-6.2	-8.4	nt	nt
C[C@@H]1C=CC(=O)O[C@@H]1c1ccc(Cl)cc1	1.9	nt	nt	nt	76.6*
O=C(O)c1ccccc1NS(=O)(=O)c1cccc(NS(=O)(=O)c2cc(Br)ccc2Br)c1	11.9	16.7	1.7	6.2	nt
CCCCCCCCCCCCCC(=O)NO	6.1	nt	nt	264.3*	nt
N/C(=N\OC(=O)c1ccc(Cl)cc1)c1ccn[nH]1	0.9	5.4	2.4	33.5*	0.4
O=C1N=C(N2CCCC2)SC1=Cc1cccc(Br)c1	nt	-10.8	12.6	nt	nt
CC(NC(=O)c1nc[nH]c1C(=O)NCC(=O)OCc1ccccc1)C(=O)OC(C)(C)C (stereo not drawn)	nt	-4.7	6.0	nt	nt
CNc1cc(Cl)c2nonc2c1[N+](=O)[O-]	19.7	98.0*	94.2*	-0.1	-12.0
COC(=O)c1c(NC(=O)CSc2nnc(CNc3ccc(Cl)cc3)o2)sc(C)c1C	13.6	-12.9	0.2	50.7*	-15.1
CC(=NNC(=O)c1ccccc1)c1c(C)[nH]n(-c2ccccc2)c1=O	nt	-6.5	7.5	nt	nt
O=C(NC(=S)Nc1ccc(S(=O)(=O)Nc2nccs2)cc1)c1ccccc1	-8.9	91.4*	14.3	-0.9	-0.9
COC(=O)c1ccc(CSc2nc(C(F)F)cc(C)c2C#N)o1	-7.6	8.2	5.7	-2.5	-13.3
Cc1ccc(NC(=O)CON=Cc2ccccc2C)c(C)c1	nt	3.7	3.6	nt	nt
Cc1ccc(/C=N/Nc2ccc(C(=O)O)cc2)s1	4.9	nt	nt	123.1*	31.6
O=C(C[n+]1cc(-c2ccc(Cl)c(Cl)c2)n2c1CCC2)N1c2ccccc2Sc2ccccc21	-1.3	100.6*	100.3*	-0.4	-6.0
Cc1cccc(C(=O)NC(=S)NNC(=O)c2ccccc2Cl)c1	-5.6	17.7	51.1	64.2*	3.5
CC(NC(=O)c1nc[nH]c1C(=O)NC(c1ccccc1)c1ccccc1)C(=O)OC(C)(C)C (stereo not drawn)	nt	-1.9	-2.3	nt	nt
O=C(O)c1ccc(CSc2nnc(-c3ccncc3)n2CC2CCCO2)cc1 (stereo not drawn)	-8.6	-2.0	-1.1	-0.6	1.0
CNC(=S)NN=Cc1cn(CCOc2ccccc2OC)c2ccccc12	nt	11.2	19.8	nt	nt
